# Inconclusive results are not listed. Active and inactive are the calls of the source. The call rests on the fitted dose curve; in most records, active means well fitted curve in the direction sought with a large enough effect; inconclusive means small, poorly fitted or top-dose-only effect, or another doubt; inactive means no such curve, though single readings can be large; an effect the other way counts as inactive or inconclusive.
# Assay: qHTS of pediatric cancer cell lines to identify multiple opportunities for drug repurposing: Primary screen for control Hh wild type fibroblast cells (AID 1347106);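 further: a drop in luminescence marks cytotoxicity and a rise apparent proliferation; nearly all actives have a fitted effect of over 55% in size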
# Conditions: Hh wild-type fibroblast viability, CellTiter-Glo luminescence, 48 h; series mostly up to 46 µM
# Summary of the method: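 Cells (500-1,000/well) in growth media were settled 5 h at 37 degrees C, then given compounds for 48 h. Viability was read as CellTiter-Glo luminescence. Primary runs used MIPE at 11 points (0.78 nM-46 µM) and NPC at 8 points (0.59 nM-46 µM); follow-ups used 11 points.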
row,SMILES,outcome
1,O=c1[nH]c2cc(C(F)(F)F)c(N3CCOCC3)cc2n(CP(=O)(O)O)c1=O,inactive
2,Cc1c(N(C)C)c(=O)n(-c2ccccc2)n1C,inactive
3,CCCOC(=O)c1ccc(N)cc1,inactive
4,Cc1cc(C)c(NC(=O)CN(CC(=O)O)CC(=O)O)c(C)c1Br,inactive
5,COC(=O)c1ccc(O)cc1,inactive
6,CCCCCCCCCCCCCCCCC(C(=O)O)C(O)(CC(=O)O)C(=O)O (stereo unspecified),inactive
7,CC1(C)S[C@@H]2[C@H](N=CN3CCCCCC3)C(=O)N2[C@H]1C(=O)O,inactive
8,CCOC(=O)[C@H](CCc1ccccc1)N[C@@H](C)C(=O)N1CCC[C@H]1C(=O)O,inactive
9,O=C(O)c1cc(=O)c2ccccc2o1,inactive
10,COc1ccccc1OC(=O)Oc1ccccc1OC,inactive
11,CCCCCCCCCCCCCCCCN,inactive
12,Cn1c(=O)c2c(ncn2CCO)n(C)c1=O,inactive
13,CC(=O)NCc1c(I)c(NC(C)=O)c(I)c(C(=O)O)c1I,inactive
14,CCCCCC(C)N (stereo unspecified),inactive
15,CCN(CC)C(=O)c1cccc(C)c1,inactive
16,CCc1cccc(CC)c1NC(=O)CN(CC(=O)O)CC(=O)O,inactive
17,CC(CSC(=O)c1ccccc1)C(=O)N1C[C@@H](Sc2ccccc2)C[C@H]1C(=O)O (stereo partly specified),inactive
18,Nc1ccc(S(=O)(=O)c2ccc(N)cc2)cc1,inactive
19,Cc1c(I)c(=O)n(-c2ccccc2)n1C,inactive

row,SMILES,outcome
1,CCOC(=O)[C@H](CCc1ccccc1)N[C@@H](C)C(=O)N1Cc2cc(OC)c(OC)cc2C[C@H]1C(=O)O,inactive
2,O=C1CC[C@@H](C(=O)O)N1,inactive
3,CN(C(=O)c1c(O)c2ccccc2n(C)c1=O)c1ccccc1,inactive
4,C=CCOc1ccccc1OCC(O)CNC(C)C (stereo unspecified),inactive
5,O=c1[nH]cnc2nc[nH]c12,inactive
6,CC(=O)N[C@@H](CC(C)C)C(=O)O,inactive
7,CC(C)CCCC(C)CCCC(C)CCCCC(C)CCCC(C)CCCC(C)C (stereo unspecified),inactive
8,Cn1cc(C(=O)[C@@H]2CCc3nc[nH]c3C2)c2ccccc21,inactive
9,Cn1c([N+](=O)[O-])cnc1COC(N)=O,inactive
10,CC[N+](C)(CC)CCOC(=O)C1c2ccccc2Oc2ccccc21,inactive
11,CC(=O)Nc1cccc(O)c1,inactive
12,CC1(c2ccccc2)OC(C(=O)O)=CC1=O (stereo unspecified),inactive
13,COc1nccnc1NS(=O)(=O)c1ccc(N)cc1,inactive
14,O=C1c2ccccc2S(=O)(=O)N1CCCCN1CCN(c2ncccn2)CC1,inactive
15,Cc1ccsc1/C=C/C1=NCCCN1C,inactive
16,NS(=O)(=O)c1cc(C2(O)NC(=O)c3ccccc32)ccc1Cl (stereo unspecified),inactive
17,NCc1ccc(S(N)(=O)=O)cc1,inactive
18,CCOC(N)=O,inactive
19,C/C=C/C(=O)N(CC)c1ccccc1C,inactive

# Assay: qHTS of pediatric cancer cell lines to identify multiple opportunities for drug repurposing: Primary screen for Rh30 cells (AID 1347107); further: nearly all actives have a fitted effect of over 75% in size
# Conditions: Rh30 rhabdomyosarcoma viability, CellTiter-Glo luminescence, 48 h; series mostly up to 46 µM
# Summary of the method: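 Cells (500-1,000/well) rested 5 h, then received compounds for 48 h; metabolically active cells were measured by CellTiter-Glo luminescence. Final concentrations spanned up to 46 µM (MIPE, 11-point) or 0.59 nM-46 µM (NPC, 8-point) in primary screens, 11-point in follow-ups.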
row,SMILES,outcome
1,O=c1[nH]c2cc(C(F)(F)F)c(N3CCOCC3)cc2n(CP(=O)(O)O)c1=O,inactive
2,Cc1c(N(C)C)c(=O)n(-c2ccccc2)n1C,inactive
3,CCCOC(=O)c1ccc(N)cc1,inactive
4,Cc1cc(C)c(NC(=O)CN(CC(=O)O)CC(=O)O)c(C)c1Br,inactive
5,COC(=O)c1ccc(O)cc1,inactive
6,CCCCCCCCCCCCCCCCC(C(=O)O)C(O)(CC(=O)O)C(=O)O (stereo unspecified),inactive
7,CC1(C)S[C@@H]2[C@H](N=CN3CCCCCC3)C(=O)N2[C@H]1C(=O)O,inactive
8,CCOC(=O)[C@H](CCc1ccccc1)N[C@@H](C)C(=O)N1CCC[C@H]1C(=O)O,inactive
9,O=C(O)c1cc(=O)c2ccccc2o1,inactive
10,COc1ccccc1OC(=O)Oc1ccccc1OC,inactive
11,CCCCCCCCCCCCCCCCN,inactive
12,Cn1c(=O)c2c(ncn2CCO)n(C)c1=O,inactive
13,CC(=O)NCc1c(I)c(NC(C)=O)c(I)c(C(=O)O)c1I,inactive
14,CCCCCC(C)N (stereo unspecified),inactive
15,CCN(CC)C(=O)c1cccc(C)c1,inactive
16,CCc1cccc(CC)c1NC(=O)CN(CC(=O)O)CC(=O)O,inactive
17,CC(CSC(=O)c1ccccc1)C(=O)N1C[C@@H](Sc2ccccc2)C[C@H]1C(=O)O (stereo partly specified),inactive
18,Nc1ccc(S(=O)(=O)c2ccc(N)cc2)cc1,inactive
19,Cc1c(I)c(=O)n(-c2ccccc2)n1C,inactive

row,SMILES,outcome
1,CCOC(=O)[C@H](CCc1ccccc1)N[C@@H](C)C(=O)N1Cc2cc(OC)c(OC)cc2C[C@H]1C(=O)O,inactive
2,O=C1CC[C@@H](C(=O)O)N1,inactive
3,CN(C(=O)c1c(O)c2ccccc2n(C)c1=O)c1ccccc1,inactive
4,C=CCOc1ccccc1OCC(O)CNC(C)C (stereo unspecified),inactive
5,O=c1[nH]cnc2nc[nH]c12,inactive
6,CC(=O)N[C@@H](CC(C)C)C(=O)O,inactive
7,CC(C)CCCC(C)CCCC(C)CCCCC(C)CCCC(C)CCCC(C)C (stereo unspecified),inactive
8,Cn1cc(C(=O)[C@@H]2CCc3nc[nH]c3C2)c2ccccc21,inactive
9,Cn1c([N+](=O)[O-])cnc1COC(N)=O,inactive
10,CC[N+](C)(CC)CCOC(=O)C1c2ccccc2Oc2ccccc21,inactive
11,CC(=O)Nc1cccc(O)c1,inactive
12,CC1(c2ccccc2)OC(C(=O)O)=CC1=O (stereo unspecified),inactive
13,COc1nccnc1NS(=O)(=O)c1ccc(N)cc1,inactive
14,O=C1c2ccccc2S(=O)(=O)N1CCCCN1CCN(c2ncccn2)CC1,inactive
15,Cc1ccsc1/C=C/C1=NCCCN1C,inactive
16,NS(=O)(=O)c1cc(C2(O)NC(=O)c3ccccc32)ccc1Cl (stereo unspecified),inactive
17,NCc1ccc(S(N)(=O)=O)cc1,inactive
18,CCOC(N)=O,inactive
19,C/C=C/C(=O)N(CC)c1ccccc1C,inactive
